In PMC4336329 (PLoS ONE, 2015):
Out of some 310,000 compounds screened, about 14,000 (4.5%) showed an effect of 50% or more. The effect is printed as a negative number. The sample holds strong results, similar compounds and a random draw of the others, so the mix is not that of the screen.

target: human ether-à-go-go-related gene (hERG) potassium channel (human, UniProt Q12809); assay: primary screen, population patch clamp on CHO cells stably expressing hERG; higher = less effect of the substance
Sequence (Q12809 whole entry, looked up): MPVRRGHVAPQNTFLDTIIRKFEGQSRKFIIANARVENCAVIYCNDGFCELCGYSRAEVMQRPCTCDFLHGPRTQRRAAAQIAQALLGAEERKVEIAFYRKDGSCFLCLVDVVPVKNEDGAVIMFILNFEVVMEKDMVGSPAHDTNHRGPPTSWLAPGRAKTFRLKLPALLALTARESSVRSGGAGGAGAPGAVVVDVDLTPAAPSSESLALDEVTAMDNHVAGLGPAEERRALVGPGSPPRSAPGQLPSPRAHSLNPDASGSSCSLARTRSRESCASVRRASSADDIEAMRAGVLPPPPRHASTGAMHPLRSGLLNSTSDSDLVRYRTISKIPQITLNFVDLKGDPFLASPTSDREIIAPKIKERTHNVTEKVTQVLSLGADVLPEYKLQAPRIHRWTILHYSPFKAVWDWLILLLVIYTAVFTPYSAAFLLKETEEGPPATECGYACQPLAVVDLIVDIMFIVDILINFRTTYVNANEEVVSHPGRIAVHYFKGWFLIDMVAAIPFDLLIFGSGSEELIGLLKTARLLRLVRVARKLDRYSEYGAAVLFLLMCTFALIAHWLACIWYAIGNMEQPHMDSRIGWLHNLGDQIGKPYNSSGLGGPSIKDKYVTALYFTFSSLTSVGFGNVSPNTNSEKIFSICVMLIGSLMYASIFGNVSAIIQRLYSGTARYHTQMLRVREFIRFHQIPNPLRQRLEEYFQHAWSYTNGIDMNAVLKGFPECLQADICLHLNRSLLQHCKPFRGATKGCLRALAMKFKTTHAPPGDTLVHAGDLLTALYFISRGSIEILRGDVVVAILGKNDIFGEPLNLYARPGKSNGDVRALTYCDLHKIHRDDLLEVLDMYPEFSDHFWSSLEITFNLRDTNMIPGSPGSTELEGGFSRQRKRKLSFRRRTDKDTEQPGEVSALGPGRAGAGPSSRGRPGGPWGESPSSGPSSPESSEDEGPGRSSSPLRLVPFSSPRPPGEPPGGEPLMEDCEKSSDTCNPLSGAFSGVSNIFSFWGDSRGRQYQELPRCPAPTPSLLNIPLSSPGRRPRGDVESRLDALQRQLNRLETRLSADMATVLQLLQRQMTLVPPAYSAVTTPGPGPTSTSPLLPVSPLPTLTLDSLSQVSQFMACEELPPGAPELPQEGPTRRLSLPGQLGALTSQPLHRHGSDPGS
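Note: peak tail current of the secondary pulse compared with the same well before compound.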

In order of falling “hERG current change (%, negative = inhibition) at 10uM” value:
1. CC(C)NC(=O)NC(=O)CSc1ncccn1  15.7%
2. Cc1ccc(NC(=O)CN2CCOCC2)cc1C  14.3%
3. NNc1nc(-c2ccccc2Cl)nc2ccccc12  11.1%
4. COc1ccc(NC(=O)CCS(=O)(=O)c2ccc3c(c2)CCCN3C(C)=O)cc1  9.92%
5. O=C(c1cccnc1)N1CCN(S(=O)(=O)c2ccc(S(=O)(=O)N3CCCC3)cc2)CC1  9.65%
6. CCOc1ccc(S(=O)(=O)NNC(=S)Nc2ccc(Br)cc2)cc1  5.35%
7. NS(=O)(=O)c1ccc(CCNC(=O)c2ccccc2OCc2ccc(F)cc2)cc1  4.16%
8. Cc1ccc(N(C(=O)c2ccc(S(=O)(=O)N3CCOCC3)cc2)C2C=CS(=O)(=O)C2)cc1 (stereo not drawn)  3.58%
9. NS(=O)(=O)c1ccc(NCc2cc(Cl)ccc2OCc2ccc(F)cc2)cc1  3.36%
10. Cc1ccc(NC2CCCN(C(=O)c3cccc(-c4ncc[nH]4)c3)C2)cc1C (stereo not drawn)  3.23%
11. COc1ccc(NC(=O)C(c2ccccc2)N(C)C(=O)c2cnccn2)cc1 (stereo not drawn)  1.47%
12. NC(=O)c1nsc(C(=O)N(Cc2cccnc2)C(C(=O)NCc2ccc(F)cc2)c2ccc(F)cc2)c1N (stereo not drawn)  0.71%
13. O=C(Cn1c(=O)[nH]c2ccccc2c1=O)N1CCN(Cc2ccc3c(c2)OCO3)CC1  0.172%
14. COC1=C(Nc2ccccc2OC)C(=O)c2ccccc2C1=O  0.0125%
15. NC(=O)c1nsc(C(=O)N(Cc2cccnc2)C(C(=O)NCc2ccc(F)cc2)c2ccc(O)cc2)c1N (stereo not drawn)  -1.96%
16. O=C(NCc1ccc(F)cc1)C(=O)NCC1OCCN1C(=O)c1cccs1 (stereo not drawn)  -4.15%
17. C=CCN(Cc1nc(-c2ccccc2)no1)C(=O)c1ccoc1C  -4.69%
18. Cc1ccc(NC(=S)NCCN2CCOCC2)cc1C  -5.31%
19. Cc1cccc(-n2ncc(C#N)c2-n2cccc2)c1  -5.85%
20. Cc1cccnc1NC(=O)C1CCN(S(=O)(=O)c2cccs2)CC1  -6.07%
21. O=C(CCCCn1c(=O)[nH]c2ccccc2c1=O)NCc1ccc2c(c1)OCO2  -6.99%
22. O=C(NCc1ccc(Cl)cc1)C(=O)NCC1OCCN1C(=O)c1cccs1 (stereo not drawn)  -7.77%
23. Cn1c(=O)oc2cc(S(=O)(=O)N3CCC(C(=O)NCc4ccc(F)cc4)CC3)ccc21  -8.93%
24. CCCc1cc2c(cc1NC(=O)c1ccccc1F)OCO2  -11.3%
25. CCC(C)(C)NC(=O)C(c1ccc(F)cc1)N(Cc1ccc(OC)cc1)C(=O)c1cnccn1 (stereo not drawn)  -11.8%
26. CC(C)Oc1ccc(C(=O)NCC(=O)OCC(=O)N(C)Cc2cccs2)cc1  -15.9%
27. NS(=O)(=O)c1ccc(NCc2ccccc2OCc2ccc(F)cc2)cc1  -17%
28. COC(=O)c1cccc(NC(=O)c2ccc3c(c2)C(=O)N(CC2CCCO2)C3=O)c1 (stereo not drawn)  -24.3%
29. Cc1ccc(C)c(N2CCN(C(=O)CCCCn3c(=O)[nH]c4ccccc4c3=O)CC2)c1  -25.2%
30. Cl.Clc1ccc(COc2ccccc2CNCc2cccnc2)cc1  -31.1%
31. COc1cc(CNCCc2ccc(S(N)(=O)=O)cc2)ccc1OCc1ccc(Cl)cc1.Cl  -31.8%
32. C=CCOc1ccccc1CNCCc1ccc(S(N)(=O)=O)cc1.Cl  -37.2%
33. O=C(CCn1c(=O)[nH]c2ccccc2c1=O)N1CCN(c2cccc(C(F)(F)F)c2)CC1  -43%
34. O=C(CCCCn1c(=O)[nH]c2ccccc2c1=O)N1CCN(c2cccc(C(F)(F)F)c2)CC1  -56.1%
35. COc1ccc(C(C(=O)NCc2ccc(F)cc2)N(Cc2cccnc2)C(=O)c2snc(C(N)=O)c2N)cc1 (stereo not drawn)  -62%
36. Cc1ccc(NC(=Nc2ccc(Br)cc2)N2CCOCC2)cc1C  -63.8%
37. O=C(NCc1ccccc1)C(=O)NCC1OCCN1C(=O)c1cccs1 (stereo not drawn)  -65.3%
38. COc1ccc(CN(C(=O)c2cnccn2)C(C(=O)Nc2ccc(F)cc2)c2ccccc2)cc1 (stereo not drawn)  -68.2%
39. O=C(CCCCCn1c(=O)[nH]c2ccccc2c1=O)N1CCN(Cc2ccc3c(c2)OCO3)CC1  -71.7%
40. Cl.NS(=O)(=O)c1ccc(CCNCc2ccccc2OCc2ccc(Cl)cc2)cc1  -73.1%
41. Cl.NS(=O)(=O)c1ccc(CCNCc2ccccc2OCc2ccc(F)cc2)cc1  -74.5%
42. Cl.NS(=O)(=O)c1ccc(CCNCc2cc(Cl)ccc2OCc2ccccc2)cc1  -74.5%
